Laboratory results: PubChem BioAssay (NCI)
The panel holds about 83,000 compounds, 20% with a hit somewhere; the sample as a whole holds those more often.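 Step 1: grow cells in 96-well plates. Step 2: add test compound at a single concentration. Step 3: incubate 48 h. Step 4: record percent growth.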 Unmarked numbers belong to inactive results. The source made the active and inactive calls. Rule for the calls: active = growth percent below 10; inactive = the rest.

Legend:
Test in all cases: NCI-60 one-dose screen, 48 h (100 = growth as untreated, 0 = no growth, -100 = all killed)
Conditions in all cases: 10 µM unless noted
NCI-H23 lung = system: NCI-H23 lung
NCI-H226 lung = system: NCI-H226 lung
NCI-H322M lung = system: NCI-H322M lung
HOP-62 NSCLC = system: HOP-62 NSCLC
NCI-H460 lung = system: NCI-H460 lung
HOP-92 NSCLC = system: HOP-92 NSCLC
NCI-H522 lung = system: NCI-H522 lung
A549/ATCC NSCLC = system: A549/ATCC NSCLC
786-0 renal = system: 786-0 renal
COLO 205 colon = system: COLO 205 colon
DU-145 prostate = system: DU-145 prostate
K-562 leukemia = system: K-562 leukemia
MDA-MB-231 breast = system: MDA-MB-231 breast
RXF 393 renal = system: RXF 393 renal
SF-268 CNS = system: SF-268 CNS
SF-295 CNS = system: SF-295 CNS
SF-539 CNS = system: SF-539 CNS
M14 melanoma = system: M14 melanoma
MALME-3M melanoma = system: MALME-3M melanoma

| SMILES | growth (NCI-H23 lung) | growth (NCI-H226 lung) | growth (NCI-H322M lung) | growth (HOP-62 NSCLC) | growth (NCI-H460 lung) | growth (HOP-92 NSCLC) | growth (NCI-H522 lung) | growth (A549/ATCC NSCLC) | growth (786-0 renal) | growth (COLO 205 colon) | growth (DU-145 prostate) | growth (K-562 leukemia) | growth (MDA-MB-231 breast) | growth (RXF 393 renal) | growth (SF-268 CNS) | growth (SF-295 CNS) | growth (SF-539 CNS) | growth (M14 melanoma) | growth (MALME-3M melanoma) |
| --- | --- | --- | --- | --- | --- | --- | --- | --- | --- | --- | --- | --- | --- | --- | --- | --- | --- | --- | --- |
| CCc1nc2cc(F)c(/C=C/C(=O)NO)cc2c(=O)n1CCc1ccccc1 | 25.9% | 32.7% | 23.1% | 5.35% (active) | 7.49% (active) | 15.5% | -7.46% (active) | 14.9% | -5.29% (active) | -23.3% (active) | 7.93% (active) | 7.24% (active) | 15.4% | -13.5% (active) | 16% | 11% | 4.01% (active) | 15.7% |  |
| CCCCCCCC(=O)SCC/C=C/[C@@H]1CC(=O)NCc2cc(ccn2)C2=N[C@@](C)(CS2)C(=O)N[C@@H](C(C)C)C(=O)O1 | 2.97% (active) | -8.32% (active) | -16.8% (active) | -19% (active) | 5.33% (active) | -6.63% (active) | -13% (active) | -6.82% (active) | 12% | -56% (active) | 11.8% | 10.3% | 3.63% (active) |  | 11.8% | -62.2% (active) | 17% | 4.89% (active) | 11.4% |
| O=C(NO)c1ccc(Cn2c(=O)n(-c3ccccc3F)c(=O)c3ccccc32)cc1 | -40.4% (active) | 17.6% | 26.2% | 8.43% (active) | 19% | 23.2% | -60.3% (active) | 5.07% (active) | 33.3% | -58.3% (active) | 6.2% (active) | 1.13% (active) | 21.3% | -44.8% (active) | 1.99% (active) | -44.3% (active) | -12.8% (active) | -22.6% (active) |  |
| COc1ccc2nc3cc(Cl)ccc3c(Nc3ccc(N(C)C)cc3)c2c1 | 91.9% | 83.5% | 109% | 89.9% | 70.6% | 76.3% | 86.6% | 69.3% | 96.9% | 84.6% | 91% | 80.2% | 89.8% |  | 94.5% | 86.8% | 95.1% | 98.2% | 106% |
| C=C1C[C@H](O)[C@H](Br)C(C)(C)[C@@]12CCC(C)=C(Cl)C2 | 12.9% | 14.8% | 40.3% | 35.6% | 13% | 23.6% | 15.7% | 6.49% (active) | 16.7% | -79.1% (active) | 22.7% | 12.3% | 22.4% |  | 30.9% | -3.01% (active) | 34% | -19.7% (active) | 38.5% |
| COc1cc(C(=O)NNC(=O)c2ccc(NC(=O)CCl)cc2)cc(OC)c1OC | 78.9% | 95.5% | 88.5% | 72.7% | 99.5% | 99% | -34.4% (active) | 77% | 95.3% | 106% | 91% | 53.7% | 51.1% | 92.9% | 76.8% | 93.7% | 91.5% | 82.6% |  |
| O=C(NCCO)Nc1ccc(-c2nc(N3CCOCC3)c3cccn3n2)cc1 | 18.2% | 6.97% (active) | 18% | -0.0166% (active) | 8.21% (active) | -21.4% (active) | 10.1% | 2.7% (active) | -5.56% (active) | -7.82% (active) | 11.4% | 34.4% | 4.2% (active) | -33.9% (active) | 11.1% | -23.3% (active) | 0.904% (active) | 6.09% (active) |  |
| Clc1nc(Cl)c2ncn(CC#CCn3cnc4c(Cl)nc(Cl)nc43)c2n1 | 38.6% | 5.54% (active) | 46.6% | 62% | 12.5% | -87.6% (active) | -71.2% (active) | 8.8% (active) | 7.75% (active) | -26.9% (active) | -87.2% (active) | -13% (active) | -52.6% (active) |  | -37.8% (active) | 5.67% (active) | -65.7% (active) | 7.78% (active) | -74.5% (active) |
| CC(C)(C)CC(C)(C)Nc1c(-c2c(O)c3ccccc3oc2=O)nc2c(Cl)cc(C(F)(F)F)cn12 | 103% | 97.5% | 94% | 92.5% | 107% | 87.7% | 81.4% | 85.5% | 97% | 112% | 114% | 94% | 100% | 110% | 107% | 95.9% | 99.1% | 92.2% |  |
| C=C1C(=O)O[C@H]2[C@H]1CC/C(CNC(=O)c1cc3cc(OC)ccc3[nH]1)=C\CC[C@@]1(C)O[C@@H]21 | -54.8% (active) | -40.5% (active) | 65.4% | 46.9% | 19.3% | -67.3% (active) | -67.5% (active) | 18.5% | -67.2% (active) | -73.6% (active) | -92% (active) | -3.44% (active) | -55.5% (active) |  | -39.3% (active) | 37.6% | -60.6% (active) | -42.4% (active) | -61.6% (active) |
| COc1ccc2c(c1OC)C(=O)O[C@@H]2[C@H]1c2c(c(C#CC#Cc3ccc(F)c(F)c3)c3c(c2OC)OCO3)CCN1C | 90.3% | 95.1% | 88.8% | 68% | 103% | 82.3% | 86.5% | 67.8% | 93% | 84.7% | 103% | 87.1% | 90.9% |  | 95.9% | 95.6% | 94.9% | 90.6% | 91% |
| COC(=O)[C@]12CC[C@@H](C)[C@H](C)[C@@H]1C1=CC[C@@H]3[C@@]4(C)C(c5cnco5)=C[C@@](C)(CO)C4=CC[C@@]3(C)[C@]1(C)CC2 | 47.8% | 60% | 86.5% | 93.7% | 8.07% (active) | 41.8% | 33.9% | 47.1% | 70.5% | 27.2% | 29.4% | 30.8% | 58.8% |  | 63% | 31.2% | 66.4% | 63.4% | 87.6% |
| CCOC(=O)C1=C(C)N=C2Sc3cc(OC(F)(F)F)ccc3N2[C@H]1c1ccccn1 | 48.8% | 57.6% | 50.2% | 47.6% | 15.2% | 68% | 48.5% | 30.1% | 59.1% | 36.7% | 46.5% | 21.9% | 53.9% |  | 47.8% | 22.2% | 41% | 27.3% | 59.1% |
| OCCNC(=S)Nc1ccc(-c2nc(N3C[C@H]4CC[C@@H](C3)O4)c3cccn3n2)cc1 | 17.4% | 0.203% (active) | 19.3% | -14.3% (active) | 11% | -21.2% (active) | 13.3% | -1.6% (active) | 1.86% (active) | -8.64% (active) | 8.77% (active) | 19.1% | 4.21% (active) | -31.4% (active) | 9.25% (active) | -34.3% (active) | -12.2% (active) | 5.27% (active) |  |
| C[N+](C)(CCOC(c1ccccc1)c1ccccc1)CC(=O)OCc1ccccc1 | 101% | 91.8% | 90.6% | 97.8% | 110% | 106% | 93.8% | 102% | 105% | 103% | 105% | 126% | 113% |  | 106% | 103% | 105% | 91.3% | 99.7% |
| Nc1c2c(c(O)c3c1=C(CO)C=N3)=NCCS2=O (stereo unspecified) | -33.4% (active) | -52.2% (active) | -95.1% (active) | -52.7% (active) | -61.7% (active) | -54.3% (active) | -46.9% (active) | -42.4% (active) | 36.1% | -75.1% (active) | -95.1% (active) | -7.83% (active) | 1.89% (active) |  | -38.2% (active) | -95.8% (active) | -88.8% (active) | -85.2% (active) | -97.8% (active) |
| COC(=O)[C@]12CC[C@@H](C)[C@H](C)[C@@H]1C1=CC[C@@H]3[C@@]4(C)C[C@@H](OC(=O)/C=C/c5ccccc5)[C@H](O)[C@@](C)(CO)[C@@H]4[C@H](O)C[C@@]3(C)[C@]1(C)CC2 | 4.71% (active) | 0.734% (active) | 37.9% | 11.6% | -39.6% (active) | -3.66% (active) | -59.6% (active) | 5.1% (active) | -29% (active) | -58.6% (active) | 9.11% (active) | 1.96% (active) | -72.7% (active) |  | 17.4% | -16.4% (active) | -49.1% (active) | 16% | 3.65% (active) |
